Test results published in the supplement of paper PMC11219838.

test system: Caenorhabditis elegans L1 (N2); experiment: survival and reproduction score of C. elegans L1 (0: 0-10 living worms, 1: 11-20, 2: 21-50, 3: >50, 4: overgrown) (score 0-4); higher = more worms, less nematicidal, active = 1 or less; extreme values may be limits of the assay; details: 60 µM; 6 days; temperature: 20 °C
In short: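 After compound was pinned to 60 µM final (0.6% v/v DMSO) into wells with roughly 20 synchronized C. elegans N2 L1s and E. coli HB101 in liquid NGM, the sealed 96-well plates were shaken at 200 rpm for 6 days at 20 °C. Under a dissection microscope, survival and reproduction were graded ordinally by living worms per well. A grade of 0 stood for 0–10 worms and 4 for overgrown, starved wells; two biological replicates were averaged.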

SMILES | survival and reproduction score
Clc1ccc(CSc2nnc(-c3ccc(Cl)cc3)o2)cc1 | 4 (inactive)
Cc1cccc(C)c1NC(=O)CSc1nnc(-c2ccncc2)o1 | 4 (inactive)
COc1ccc(CC(=O)Nc2ccc(-c3noc(-c4ccc(F)cc4)n3)cc2)cc1 | 4 (inactive)
CC1Cc2ccccc2N1C(=O)CSc1nnc(-c2ccccc2)o1 (centres undefined) | 4 (inactive)
CCN(C(=O)CSc1nnc(-c2ccncc2)o1)c1ccccc1 | 4 (inactive)
Cc1ccc(-c2nc(-c3ccncc3)no2)c(Cl)c1 | 2 (inactive)
Cc1ccc(-c2noc(CSc3nc(C)cc(C)n3)n2)cc1 | 4 (inactive)
Cc1ccc(NC(=O)CSc2nnc(-c3ccco3)o2)cc1Br | 4 (inactive)
Cc1cc(C)cc(-c2nc(-c3ccc(Cl)cc3)no2)c1 | 4 (inactive)
Cc1ccc(-c2noc(-c3ccc4c(c3)OCCO4)n2)cc1 | 4 (inactive)
O=C(CSc1nnc(-c2ccco2)o1)Nc1ccc(Br)cc1 | 4 (inactive)
Brc1ccc(-c2nc(-c3ccccc3)no2)cc1 | 0 (active)
CCOc1ccc(-c2nc(-c3ccc(C)cc3)no2)cc1 | 0 (active)
Clc1ccc(OCc2nc(-c3ccccc3)no2)c(Br)c1 | 1 (active)
CC(C)(C)c1ccc(OCc2nc(-c3ccccc3)no2)cc1 | 4 (inactive)
c1ccc(COc2cccc(-c3nc(-c4cccnc4)no3)c2)cc1 | 2.5 (inactive)
Cc1ccccc1OCc1nc(-c2ccc(Br)cc2)no1 | 4 (inactive)
COc1ccccc1NC(=O)c1ccccc1-c1nc(-c2ccccc2F)no1 | 4 (inactive)
O=C(CSc1nnc(-c2ccc(Cl)cc2)o1)NC1CC2CCC1C2 (centres undefined) | 4 (inactive)
N#Cc1ccc(CSc2nnc(-c3ccco3)o2)cc1 | 1.5 (inactive)

SMILES | survival and reproduction score
CCOc1ccccc1-c1nnc(SCC(=O)Nc2nc(C)cs2)o1 | 4 (inactive)
Cc1cc(C)nc(SCc2nc(-c3ccccc3)no2)n1 | 4 (inactive)
Clc1ccc(-c2noc(-c3ccccc3Br)n2)cc1 | 3 (inactive)
O=C(CSc1nnc(-c2ccc(Cl)cc2Cl)o1)Nc1ccccn1 | 4 (inactive)
COc1cccc(NC(=O)CSc2nnc(-c3ccc(Br)cc3)o2)c1 | 4 (inactive)
CCCCC(=O)Nc1ccccc1-c1nc(-c2cccnc2)no1 | 4 (inactive)
c1ccc(OCc2nc(-c3cccs3)no2)cc1 | 0 (active)
Cc1ccc(-c2noc(CSc3nc4ccccc4[nH]3)n2)cc1 | 4 (inactive)
CC1CCN(C(=O)CSc2nnc(-c3cccc(Cl)c3)o2)CC1 | 4 (inactive)
Cc1cc(OCc2nc(-c3ccccn3)no2)cc(C)c1Cl | 4 (inactive)
Cc1cccc(-c2nc(-c3ccc4c(c3)OCO4)no2)c1 | 4 (inactive)
CC(Sc1nnc(-c2cccnc2)o1)C(=O)c1ccccc1 (centres undefined) | 4 (inactive)
O=C(NCc1cccnc1)c1ccccc1-c1nc(-c2ccccc2Cl)no1 | 4 (inactive)
Cc1ccc(-c2nc(-c3ccccc3)no2)cc1 | 0.5 (active)
COc1ccc(-c2nnc(SCC(=O)Nc3cccc(Cl)c3Cl)o2)cc1 | 4 (inactive)
Cc1cc(OC(C)c2nc(-c3cccnc3)no2)ccc1Cl (centres undefined) | 4 (inactive)
CC(C)(C)NC(=O)CSc1nnc(-c2ccc(C(C)(C)C)cc2)o1 | 4 (inactive)
Cc1cc(OCc2nc(-c3ccccn3)no2)c(C)cc1Br | 4 (inactive)
O=C(CSc1nnc(-c2cccnc2)o1)c1ccc2ccccc2c1 | 4 (inactive)
